Calls of active or inactive are those of the source. How the source made its calls: active means hit-call score of the fitted dose curve at least 0.9, where 1 is the maximum; inactive means score below 0.9.

This assay is described as follows: ATG_Ets_CIS: Attagene CIS-FACTORIAL HepG2 Assay for human Erythroblast Transformation Specific (ETS) (AID 2282941). The note with it: HepG2 ETS cis-reporter transcription, actives raise or lower the signal. The protocol:
ATG_CIS is a cell-based, multiplexed-readout assay that uses HepG2, a human liver cell line, with measurements taken at 24 hours after chemical dosing in a 24-well plate.ATG_Ets_CIS is one of 52 assay component(s) measured or calculated from the ATG_CIS assay. It is designed to make measurements of mRNA induction, a form of inducible reporter, as detected with fluorescence intensity signals by Reverse transcription polymerase chain reaction (RT-PCR) and Capillary electrophoresis technology.Data from the assay component ATG_Ets_CIS was analyzed into 1 assay endpoint. This assay endpoint, ATG_Ets_CIS, was analyzed with bidirectional fitting relative to DMSO as the negative control and baseline of activity. Using a type of inducible reporter, measures of mRNA for gain or loss-of-signal activity can be used to understand the reporter gene at the transcription factor-level as they relate to the gene ETS1. Furthermore, this assay endpoint can be referred to as a primary readout, because this assay has produced multiple assay endpoints where this one serves a reporter gene function. To generalize the intended target to other relatable targets, this assay endpoint is annotated to the dna binding intended target family, where the subfamily is winged helix-turn-helix.
Human liver HepG2 cells are transiently transfected with multiple reporter transcription units (MRTUs) in 6-well plates using FuGene 6 reagent (Roche; 3 ml FuGene/1 mg DNA). The MRTU constructs are regulated by a cis-regulating element (promoter). […] A major difference between the CIS and TRANS system is that in CIS activities of endogenous TFs are measured, whereas the TRANS assay evaluates changes in activities of exogenous, chimeric NR-Gal4 proteins. […] At the end of 24 hour incubation, total RNA was isolated using TriZol reagent (Invitrogen). The isolated RNA is then reverse-transcribed using oligo(dT) primer and Mo-MLV reverse transcriptase (Invitrogen) with DNAse I (Ambion) treatment for 30 min. The one-tenth of the produced cDNA was amplified by PCR using Taq DNA polymerase (Invitrogen) and two reporter sequence-specific primers. The PCR products were fluorescently labeled by primer extension with 6-arboxyfluorescein (6-FAM) 5'-labeled reporter sequence-specific primer (2 min at 95 C, 20 s at 68 C and 10 min at 72 C) and these products were digested with 5U of HpaI (New England Biolabs) for 2h at 37 C. The fragments were purified using Qiaquick PCR columns (Qiagen), analyzed on an ABI 3130xL genetic analyzer (Applied Biosystems) with peak positions identified by using a set of X-rhodamine (ROX)-labeled MapMarker1000 molecular weight standards (BioVentures). The raw capillary electrophoresis data was processed using Attagraph software (Attagene).
For `CC1=CCC2C(=O)OC(=O)C2C1` (stereo not given), the compound was called inactive.

As for `CN1CN(C)CN(C)C1`, the result was inactive.

With `O=S(=O)(O)CCC(F)(F)C(F)(F)C(F)(F)C(F)(F)F`, the call was inactive.

In the case of `OCCCc1cccnc1`, the result was inactive.

For `O=S(=O)(O)CCC(F)(F)C(F)(F)C(F)(F)C(F)(F)C(F)(F)C(F)(F)C(F)(F)C(F)(F)F`, the outcome was inactive.

For `FC(F)(F)C(F)(F)C(F)(F)CC1CO1` (stereo not given), the compound was classed as inactive.

Regarding `Cc1cnccn1`, the call was inactive.

With `CCCCCCCCCc1ccc(OCCO)cc1`, the AC50 (as a rule, the midpoint of the concentration-response curve, whichever way the signal moves) is 22.9 µM (active).

Consider `C=CC(=O)OCCC(F)(F)C(F)(F)C(F)(F)C(F)(F)F`, for which the compound was classed as inactive.

As for `CCOCN(C(=O)CS(=O)(=O)O)c1c(C)cccc1CC`, the compound was called inactive.

With `CC(C)Nc1ccc(NC(C)C)c2c1C(=O)c1ccccc1C2=O`, the compound was classed as inactive.

For the compound `CC(C)OC=O`, the compound was called inactive.

In the case of `O=C(O)CCC(F)(F)C(F)(F)C(F)(F)C(F)(F)C(F)(F)C(F)(F)C(F)(F)F`, the compound was called inactive.

With `Cc1cc(O)c(C(C)(C)C)cc1C(C)(C)C`, the result was inactive.

As to `OCCC(O)CO` (stereo not given), the result was inactive.

Regarding `CC(=O)C=O`, the compound was classed as inactive.

`CSc1ccc(Cl)cc1`: the call was inactive.

For the compound `COc1ccccc1C=O`, the call was inactive.

Consider `Nc1cc([N+](=O)[O-])cc(Cl)c1O`, for which the result was inactive.

Turning to `CCC(C)CO` (stereo not given), the compound was called inactive.

Regarding `O=C(Cl)C(F)(F)C(F)(F)C(F)(F)C(F)(F)C(F)(F)C(F)(F)F`, the result was inactive.

With `O=C(O)C(F)(F)C(F)(F)C(F)(F)C(=O)O`, the compound was called inactive.

`CC1CCCCC1`: the outcome was inactive.

`O=C1C=CC(=O)N1c1ccccc1`: the result was inactive.

As for `CC(=O)c1ccccc1N`, the call was inactive.

For the compound `NC(O)(C(F)(F)F)C(F)(F)F`, the call was inactive.

As for `CCOC(=O)CCC(C)=O`, the outcome was inactive.

Consider `Nc1cccnc1N`, for which the outcome was inactive.

As to `NC(=O)C(F)(F)C(F)(F)C(F)(F)C(F)(F)C(N)=O`, the outcome was inactive.

For `CC(C)=CCCC(C)O` (stereo not given), the outcome was inactive.

As to `OCCCCC(F)(F)C(F)(F)C(F)(F)C(F)(F)F`, the call was inactive.

On to `CCCCCCCCCCCCCCCCC`, for which the compound was called inactive.

Consider `CCCCOC(=O)[C@H](C)O`, for which the outcome was inactive.

For `CCn1c2ccccc2c2ccccc21`, the outcome was inactive.

As to `Cc1ccc(O)c(-n2nc3ccccc3n2)c1`, the call was inactive.

Regarding `Brc1ccccn1`, the outcome was inactive.

For `COCCOCCC[Si](C)(O[Si](C)(C)C)O[Si](C)(C)C`, the compound was called inactive.

As for `CCCCOC(=O)C(C)O` (stereo not given), the result was inactive.

Turning to `COCCC(=O)OC`, the outcome was inactive.

For `CCN(CCO)S(=O)(=O)C(F)(F)C(F)(F)C(F)(F)C(F)(F)C(F)(F)C(F)(F)C(F)(F)C(F)(F)F`, the call was inactive.

For the origin of these results see PubChem BioAssay (EPA / NIEHS).
